Sampled rows, rich in hits. Any-hit rate of the full collection: about 3.8%.
PrP UTR inh: suppresses PrP 5' UTR mRNA reporter expression; cell-based PrP 5' UTR mRNA reporter, plate reader; inhibition, % (test concentration not listed); hit rate 0.35% among 340,000; in the data active = inhibition above about 52%
Yp Topo-I inh: Y. pestis Topo-I inhibition via cleavage products; hit rate 0.064% among 360,000; activity, % at 10 µM; AID 504884; Y. pestis Topo-I cleavage product accumulation, plate reader; in the data active = activity above about 50%, passing the limit was not always enough
GDH-TPI inh: inhibits GDH-TPI coupling enzymes, artifact for Mtb FBA screen | hit rate 1.2% among 360,000 | inhibition, % at 4.8 µM | AID 588335 | GDH-TPI coupled enzyme counterscreen, NADH absorbance; in the data active = inhibition above about 30%
PrPC surface inh: cell surface PrPC inhibition, primary TR-FRET screen; TR-FRET read-out; inhibition, % at 13.8 µM; hit rate 0.43% among 370,000; AID 720596; in the data active = inhibition above about 24%
Mtb hypoxia inh: Mtb hypoxia fluorescent reporter inhibition. M. tuberculosis hypoxia-regulated fluorescent reporter, fluorescence. fluorescence inhibition, % (test concentration not listed). hit rate 0.1% among 300,000. AID 1159583; in the data active = fluorescence inhibition mostly above about 23%, no sharp cut-off; inactive = mostly below about 17%
Mtb FBA inh: Mtb fructose-bisphosphate aldolase inhibition; inhibition, % at 1 µM; purified M. tuberculosis FBA, fluorescence read-out; hit rate 2.3% among 360,000; P9WQA3; AID 588726; in the data active = inhibition above about 27%
Target sequence (P9WQA3 whole entry, looked up): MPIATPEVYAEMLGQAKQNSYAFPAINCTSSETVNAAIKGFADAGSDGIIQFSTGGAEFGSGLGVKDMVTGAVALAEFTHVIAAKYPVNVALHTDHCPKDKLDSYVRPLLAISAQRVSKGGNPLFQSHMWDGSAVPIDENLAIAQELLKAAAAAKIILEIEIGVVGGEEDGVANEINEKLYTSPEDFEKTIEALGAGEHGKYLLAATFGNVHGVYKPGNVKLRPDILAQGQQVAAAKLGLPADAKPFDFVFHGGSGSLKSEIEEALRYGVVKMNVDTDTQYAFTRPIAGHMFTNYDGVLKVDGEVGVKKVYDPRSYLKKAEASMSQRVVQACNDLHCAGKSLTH
Numbers stand for hits; i = inactive; nt = no result shown; + = active, no number; ! = not confirmed by another sample.

SMILES | PrP UTR inh | Yp Topo-I inh | GDH-TPI inh | PrPC surface inh | Mtb hypoxia inh | Mtb FBA inh
O=C(Nc1ncc2c(n1)-c1ccccc1OC2)c1ccc(F)cc1 | i | i | i | i | i | +
CC(C(=O)Nc1ccc2ccccc2c1)C1C[C@]1(C)C(NC(=O)OCc1ccccc1)c1ccccc1 (stereo partly drawn) | nt | nt | nt | nt | i | nt
CCOC(=O)c1sc2ncnc(N3CCN(C)CC3)c2c1C | i | i | 33 | i | i | i
CCn1nc(C)c(C=NNC(=S)Nc2ccc(Cl)cc2Cl)c1C | nt | nt | nt | nt | i | nt
CCC1(C)Cc2ccccc2-c2nc(NCCCO)[nH]c(=O)c21 (stereo not drawn) | i | i | i | i | i | 140.3
CC(C)CC1CN=C(Nc2ccccc2)N1CCCC1CCCC1 (stereo not drawn) | nt | nt | nt | nt | i | nt
Cc1ccccc1C(=O)Nc1nnc(CC(=O)NN=Cc2ccco2)s1 | nt | nt | nt | nt | i | nt
CCc1cc(C(=O)Cc2ccc(F)cc2)c(O)cc1O | i | i | i | i | i | i
CCC1C2CN(C(C)=O)CC=C2C(C#N)=C(N)C1(C#N)C#N (stereo not drawn) | i | i | i | i | i | i
COc1cc(/C=N/NC(N)=S)ccc1OCC(=O)N1CCOCC1 | i | i | 31 | i | nt | i
O=C(CCC(=O)NN=Cc1ccccc1O)NCc1ccccc1 | nt | nt | nt | nt | i | nt
CC(=O)COc1ccc2c3c(c(=O)oc2c1C)CCCCC3 | i | i | i | i | i | 115
O=C(NCCCN1CCCC1=O)c1cc(-c2ccc3c(c2)OCO3)nc2ccccc12 | i | i | 34 | i | i | i
N#CC(c1ccc(O)cc1)N1CCOCC1 (stereo not drawn) | i | i | 31 | i | i | i
Cc1ccc(/C=N/Nc2nc(Cl)c(Cl)cc2Cl)s1 | i | i | 31.2 | i | nt | i
Cc1ccc(C(=O)C2=C(O)C(=O)N(Cc3cccnc3)C2c2cccc(Oc3ccccc3)c2)o1 (stereo not drawn) | nt | nt | nt | 44 | nt | nt
Cc1cc(=O)oc2c(CN3CCCCC3)c(O)c(Cl)cc12 | i | i | i | i | i | +
O=c1[nH]c(=O)n(Cc2ccccc2)c2nc(-c3cccs3)n(CCO)c12 | nt | nt | nt | i | i | nt
CCN(CC)C(=NS(=O)(=O)c1ccccc1C)c1ccccc1 | nt | nt | nt | nt | i | nt
O=C(NN=Cc1cc2c(cc1Cl)OCO2)c1ccc(Br)s1 | nt | nt | nt | nt | i | nt
N#CC1=C(N)Oc2cc(O)ccc2C1c1ccccc1 (stereo not drawn) | i | i | i | i | i | i
CCc1ccc2c(c1)C(=NOC)C(=O)N2 | nt | nt | nt | nt | i | nt
O=C1NCCC/C1=N\Nc1ccc(Br)cc1 | i | i | 37.4 | i | nt | i
O=C(CCC(=O)NC1CCCCC1)NN=Cc1ccncc1 | nt | nt | nt | nt | i | nt
COc1ccc(CN2CCN(c3ccccn3)CC2)c(OC)c1C | i | i | i | i | i | +!
SMILES | PrP UTR inh | Yp Topo-I inh | GDH-TPI inh | PrPC surface inh | Mtb hypoxia inh | Mtb FBA inh
Cc1cc(=O)oc2c(CN3CCC(C)CC3)c(O)c(Cl)cc12 | i | i | i | i | i | +
Cn1c(NC(=O)c2ccc(F)cc2)c(-c2cccs2)c(=O)c2ccccc21 | i | i | i | i | i | i
O=C(CNC(=O)c1ccco1)NN=Cc1ccc(O)c([N+](=O)[O-])c1 | nt | nt | nt | nt | i | nt
O=C(CNS(=O)(=O)c1ccc(Br)cc1)OCc1cc(=O)n2cc(Br)ccc2n1 | nt | nt | nt | i | i | nt
Cc1cccc(N=NC(=CO)C(=O)c2ccc(Br)cc2)c1 | nt | nt | nt | nt | i | nt
COc1ccc(NCC(=O)NN=C2CCc3ccccc32)cc1 | nt | nt | nt | nt | i | nt
Cc1cc(NCCCCO)n2c(nc3ccccc32)c1C#N | i | i | i | i | i | +
CC=C(C)C(=O)Nc1cccc(C2=NOC3(C2)CC(C(N)=O)N(C(=O)c2ccc(Cl)cc2)C3)c1 (stereo not drawn) | nt | nt | nt | nt | i | nt
COc1ccc(S(=O)(=O)N(C)CC2Oc3ccc(NS(=O)(=O)c4c(C)noc4C)cc3C(=O)N(C(C)CO)CC2C)cc1 (stereo not drawn) | nt | nt | nt | nt | i | nt
Cn1c(C(=O)N2CCN(C(=O)c3ccco3)CC2)cc2c(=O)n3ccccc3nc21 | i | i | i | i | i | +
COc1ccc(/C=C(\NC(=O)c2ccco2)C(=O)Nc2ccc(C(C)=O)cc2)cc1 | i | i | 33 | i | i | i
COC(=O)C1=C(c2cccc(OCc3ccccc3)c2)CC2CCC1N2C(=O)NCc1ccc(C(C)(C)C)cc1 (stereo not drawn) | nt | nt | nt | nt | i | nt
O=C1CCCCC=CCC(CC(=O)N(CCO)Cc2ccccc2)C(=O)NC(c2ccccc2)CO1 (stereo not drawn) | nt | nt | nt | nt | i | nt
Cc1cc(=O)oc2cc(OC(=O)CCCCCN3C(=O)c4ccccc4C3=O)ccc12 | i | i | i | i | nt | 152.9
C=CCc1c(O)c(CC)cc2c(C)cc(=O)oc12 | i | i | i | i | i | +
Cc1cc2[nH]c(=O)c(=O)[nH]c2cc1S(=O)(=O)NCc1ccc(Cl)cc1 | i | i | i | nt | nt | 48.1
O=C1NC(=S)N/C1=C\c1cccc([N+](=O)[O-])c1 | i | i | 33.5 | i | i | i
COc1ccc(SCCN2CCC(C(C)(C)C)CCC2=O)cc1 (stereo not drawn) | nt | nt | nt | nt | i | nt
CCCCN1C(=O)/C(=C/c2ccc(N(C)C)cc2)C(=O)N(Cc2ccco2)C1=O | i | i | i | i | i | i
COc1ccccc1-n1c(O)c(C=Nc2c(C)n(C)n(-c3ccccc3)c2=O)c(=O)[nH]c1=O | i | i | 37 | i | i | i
CCOc1ccc2nc(C(C)O)[nH]c2c1 (stereo not drawn) | i | i | i | i | i | i
Cc1c(N=Nc2c(O)n(Cc3ccccc3)c(=O)[nH]c2=O)c(=O)n(-c2ccccc2)n1C | i | i | 36 | i | i | i
O=C(COc1cccc([N+](=O)[O-])c1)NN=Cc1ccco1 | nt | nt | nt | nt | i | nt
